Assay outcomes deposited in PubChem BioAssay by National Center for Advancing Translational Sciences (NCATS).
HTT cytoprotect = qHTS Multiplex Assay to Identify Dual Action Probes in a Cell Model of Huntington: Cytoprotection (ATP). PC12 HTT-Q103 induced, cytoprotection, ATP luminescence, 40 h. Potency, µM (series often up to 56.4 µM), without a hit: cytoprotection (ATP increase), most hits filed as activators. 230,000 tested, 0.14% active; further: potency means the concentration at half of the fitted maximal effect; % of control where 0% means no effect; nearly all actives have a fitted effect of over 45% in size
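Readout: ATPlite luminescence (ATP level). Model: stable PC12, inducible Htt exon1 Q103-GFP. Inducer: tebufenozide, 100 nM final. Compounds: dose series. No G418 in medium.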
HTT aggregate = qHTS Multiplex Assay to Identify Dual Action Probes in a Cell Model of Huntington: Aggregate Formation (GFP) | PC12 HttQ103-GFP aggregates, Acumen cytometry, 40 h | Potency, µM (doses to about 46.1 µM), for the others: at the highest dose activity change, negative = inhibition, usual class: inhibitors | 220,000 tested, 1.1% active; further: potency means the concentration at half of the fitted maximal effect; on the % scale 0 is the no-effect control and ±100 the full control effect; nearly all actives have a fitted effect of over 60% in size
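Ecdysone-promoter PC12 model expressing HTT exon 1 Q103 fused to GFP, induced by tebufenozide at 100 nM final. Compounds titrated; aggregates sized 1–25 µm scored on a 488 nm laser cytometer.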
HPGD block = qHTS Assay for Inhibitors of HPGD (15-Hydroxyprostaglandin Dehydrogenase). 150,000 tested, 4.3% active. 15-hydroxyprostaglandin dehydrogenase [NAD(+)] (Homo sapiens), P15428. purified HPGD, NADH fluorescence kinetic, PGE2 substrate. Potency, µM, for the others: top-dose activity change, negative = inhibition, usual class: inhibitors; active means well fitted inhibition curve with a large enough effect, not every such curve was filed as active; inconclusive means small, poorly fitted or top-dose-only effect, or another doubt; inactive means no such curve, though single readings can be large or run the other way; further: potency means the concentration at half of the fitted maximal effect; on the % scale 0 is the no-effect control and ±100 the full control effect
Target sequence (P15428 whole entry, looked up): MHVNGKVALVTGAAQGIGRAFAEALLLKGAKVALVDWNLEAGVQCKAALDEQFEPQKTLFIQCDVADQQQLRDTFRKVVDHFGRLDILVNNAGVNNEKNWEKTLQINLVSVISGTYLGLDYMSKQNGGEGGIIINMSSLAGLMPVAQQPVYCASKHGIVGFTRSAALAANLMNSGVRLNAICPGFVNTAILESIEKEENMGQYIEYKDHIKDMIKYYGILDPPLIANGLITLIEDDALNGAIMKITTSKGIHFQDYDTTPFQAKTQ
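20 nM HPGD preincubated 15 min at room temperature with compound in 50 mM Tris-HCl pH 8, 0.01% Tween 20. Started with 1 mM NAD+ and 30 uM prostaglandin E2; NADH fluorescence (360/450 nm) read 5 times over 30-s intervals, last minus first.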
ALDH1A1 inh = qHTS Assay for Inhibitors of Aldehyde Dehydrogenase 1 (ALDH1A1) | Purified ALDH1A1, NADH fluorescence, propionaldehyde substrate | 220,000 tested, 7.3% active | Aldehyde dehydrogenase 1A1 (Homo sapiens), P00352 | Potency, µM (doses to about 75.3 µM), for inactives: at the top dose activity, negative = inhibition, usual class: inhibitors; active means well fitted inhibition curve with a large enough effect, not every such curve was filed as active; inconclusive means small, poorly fitted or top-dose-only effect, or another doubt; inactive means no such curve, though single readings can be large or run the other way;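 further: potency means the concentration at half of the fitted maximal effect; plate controls were no enzyme wells and a reference inhibitor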
Target sequence (P00352 whole entry, looked up): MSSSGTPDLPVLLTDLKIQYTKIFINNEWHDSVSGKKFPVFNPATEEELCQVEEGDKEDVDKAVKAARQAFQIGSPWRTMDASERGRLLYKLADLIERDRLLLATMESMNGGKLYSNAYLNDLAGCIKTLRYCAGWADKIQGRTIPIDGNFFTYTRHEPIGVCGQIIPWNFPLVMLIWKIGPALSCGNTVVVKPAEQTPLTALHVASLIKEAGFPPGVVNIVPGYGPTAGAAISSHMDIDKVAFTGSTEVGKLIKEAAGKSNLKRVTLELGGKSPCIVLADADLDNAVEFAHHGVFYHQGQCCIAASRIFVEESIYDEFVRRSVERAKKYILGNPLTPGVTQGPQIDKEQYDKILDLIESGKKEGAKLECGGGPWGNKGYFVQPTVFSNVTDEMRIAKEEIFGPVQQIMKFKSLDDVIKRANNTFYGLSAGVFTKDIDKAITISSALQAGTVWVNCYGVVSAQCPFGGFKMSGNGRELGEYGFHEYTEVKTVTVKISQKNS
PNC assembly inh = High Content Assay for Compounds that inhibit the Assembly of the Perinucleolar Compartment; PC3M PTB-GFP, PNC prevalence imaging, 16 h; stronger effect = lower value; activity change (PNC), negative = inhibition, % at 10 µM; 140,000 tested, 3.1% active;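 active means readout at or below -70, meaning at least 70% loss of cells showing the perinucleolar compartment, a nuclear body marking cancer cells; inconclusive means readout between -30 and a set limit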;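 further: plate controls were DMSO wells for no effect and camptothecin positive control wells for full effect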
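PC3M cells stably expressing PTB-GFP, 750–1000 cells/well, treated 16 h at 37 °C with compound (23 nl of library stock), in duplicate. After paraformaldehyde fixation and Hoechst stain, imaged at 20x; PNC prevalence scored by image analysis.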
CBFb RUNX1 block = qHTS Assay for Compounds Blocking the Interaction Between CBF-beta and RUNX1 for the Treatment of Acute Myeloid Leukemia; Runt-related transcription factor 1 (Homo sapiens) + Core-binding factor subunit beta …; AlphaScreen CBFb-His/RUNX1-biotin binding, biochemical; Potency, µM (top dose mostly 59.8 µM), for inactives: top-dose activity, negative = inhibition, usual class: inhibitors; 230,000 tested, under 10 active; further: % of control where 0% means no effect
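His-tagged CBF-beta and biotinylated RUNX1 (30 nM each) were premixed 20 min at room temperature, exposed to compound for 15 min, then given nickel-chelate and streptavidin AlphaScreen beads (50 ng each). After 90 min, AlphaScreen signal was read.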
* hit, by the source's call; u = inconclusive; x = no result given; [ ] = another dose, or the depositor's remark. Rows were chosen to be rich in hits. Some 11% of all compounds tested hit in one or more screens of this group. Unless noted, the call rests on the fitted dose curve; in most records, active means well fitted curve in the direction sought with a large enough effect; inconclusive means small, poorly fitted or top-dose-only effect, or another doubt; inactive means no such curve, though single readings can be large; an effect the other way counts as inactive or inconclusive.

SMILES	HTT cytoprotect	HTT aggregate	HPGD block	ALDH1A1 inh	PNC assembly inh	CBFb RUNX1 block
CCCCN(C(=O)CN1CCOCC1)c1c(N)n(CC(C)C)c(=O)[nH]c1=O	-1%[10 µM]	-5%	x	10%	-81*	0%
O=C(c1ccc(COc2ccccc2[N+](=O)[O-])o1)N1CCCCC1	-3%	-16%	22µM*	u	-27	-4%
COC(=O)CCCOc1ccc(Cl)cc1Cl	x	x	-30%	13%	x	x
COc1ccc(N2C(=O)CCC(C(=O)N3CCCCC3)C2c2ccc(OC)c(OC)c2)cc1 (centres undefined)	20%[10 µM]	2%	-5%	1%	-7	5%
O=C(O)COc1ccccc1C(Nc1cccnc1)c1cc(Cl)c2cccnc2c1O (centres undefined)	-24%	20%	x	-4%	x	1%
O=S(=O)(c1ccccc1)c1nc(-c2ccccc2)oc1N1CCCCC1	-19%[10 µM]	-3%	u	0.45µM*	-18	1%
O=C(Oc1ccccc1)c1ccc2nsnc2c1	2%[10 µM]	-5%	-5%	4µM*	5	13%
CN(C)CCC=C1c2ccccc2C(C)(C)c2ccccc21	-52%	-23%	x	x	x	x
COc1cc([N+](=O)[O-])ccc1NC(=O)CCCOc1cc(C)ccc1C	22%[10 µM]	11%	-19%	28µM*	-14	-13%
O=C(NCCc1ccccc1)C1CCN(C(=O)c2sccc2-n2cccc2)CC1	-5%	5%	-8%	4µM*	u	11%
COc1cc(C(=O)NC(=S)Nc2ccc3oc(=O)ccc3c2)cc(OC)c1OC	-1%	12%	-7%	-1%	-3	-1%
O[C@@H]([C@H](O)[C@@H](O)CBr)[C@@H](O)CBr	-37%	x	0%	u	x	5%[21.7 µM]
Cn1nnnc1SCC(=O)Nc1ccccc1N1CCCCC1	-13%[10 µM]	-4%	5%	11%	-7	-3%
Cc1cc(C)c2c(N)c(C(=O)NN3CC(=O)N(c4cccc(Cl)c4)CC3=O)sc2n1	0%[10 µM]	-5%[9.22 µM]	x	x	x	12%
O=C(CSc1ccc(-c2ccco2)nn1)c1cccc([N+](=O)[O-])c1	x	22%	-23%	22µM*	44	-22%
CC(N=Cc1cccc(O)c1O)c1ccccc1 (centres undefined)	0%	27%	2.8µM*	u	0	-28%
CCOc1ccc(C(=O)NCc2ccco2)cc1	-25%[10 µM]	-9%	28µM*	u	10	-12%
Cc1cc(C(=O)N/N=C/c2cn[nH]c2-c2ccccc2)cs1	x	2%	-8%	0%	-114*	-1%
CCCn1c(/C=N/Nc2nc3ccccc3[nH]2)nc2ccccc21	-9%[10 µM]	16µM*	-19%	-3%	31	x
Cc1c(C(=O)N2CCC(C)CC2)oc2ccc(S(=O)(=O)N3CCC4(CC3)OCCO4)cc12	2%	-29%	-11%	u	-28	4%
COc1ccc2c(=O)c3c(=O)n(Cc4ccco4)c(-c4ccco4)nc3oc2c1	-2%	2%	22µM*	u	10	u
Cc1cccc(-n2ncc3c(NCc4ccco4)ncnc32)c1	-23%[10 µM]	u	u	u	29	2%
O=c1c2ccccc2nc(-c2ccccc2)n1Cc1ccc(Cl)cc1	-22%	-18%	-13%	6.3µM*	0	6%
O=C(Nc1ccc(Cl)c(Cl)c1)Nc1cc(S(=O)(=O)N2CCOCC2)ccc1N1CCCC1	-2%[10 µM]	u	-21%	u	9	-12%
CN(C)c1ccc(/C=C(\C#N)C(=O)c2ccccc2)cc1	-9%[10 µM]	3%[9.22 µM]	x	7.1µM*	x	6%
SMILES	HTT cytoprotect	HTT aggregate	HPGD block	ALDH1A1 inh	PNC assembly inh	CBFb RUNX1 block
O=C(NC(=S)Nc1ccc(S(=O)(=O)Nc2nccs2)cc1)c1ccc(F)c(F)c1	-3%[10 µM]	25%	-7%	25µM*	23	-1%
CC(=O)OC[C@@H]1O[C@H](C/C=N\O[C@@H](C)c2cn([C@H](CO)Cc3ccccc3)nn2)C=C[C@@H]1OC(C)=O	-10%[10 µM]	x	x	11%[13.5 µM]	x	12%[13.1 µM]
CC1=C(C(=O)OC(C)C)C(c2c[nH]c3ccccc23)n2ncnc2N1 (centres undefined)	24%	11%	4%	15%	-106*	0%
CCOC(=O)/C(C#N)=C/c1cc2ccccc2nc1N1CCCCC1	-2%[10 µM]	-14%	x	19µM*	x	3%
COc1cccc(/C=N/NC(=O)c2cc3c(OC)cccc3[nH]2)c1OC	-3%[10 µM]	11%	-27%	-2%	u	-7%
Cc1ccc2oc(-c3ccccc3)c(C(=O)O)c(=O)c2c1	-59%	10µM*	14µM*	u	66	-7%
Cc1cc(C)cc(N=Cc2[nH]c3ccc(Br)c(Cl)c3c2O)c1	-14%[10 µM]	-3%	u	7.9µM*	-28	2%
O=C(Nc1ccccc1N1CCN(C(=O)c2ccccc2)CC1)c1cccc(Cl)c1	-14%[10 µM]	-32%[9.22 µM]	x	x	x	16%
CCOC(=O)C1C(C(=O)OC)=C(C(=O)OC)c2ccccc2N1S(=O)(=O)C(F)(F)F (centres undefined)	13%	x	-13%	-7%	x	-8%
O=C(c1cc(COc2ccc(F)cc2Cl)on1)N1CCC(OCc2cccnc2)CC1	-56%	11µM*	x	3%	x	7%
O=C(c1ccc(C(=O)N2CCCCCC2)cc1)N1CCCCCC1	-26%[10 µM]	28%	7.9µM*	18µM*	63	-6%
COc1ccccc1C1OC(=O)CC1C(=O)OC[C@@H]1CCCN2CCCCC12 (some centres undefined)	-2%	x	-3%	-8%	x	10%
N#C/C(=C\c1cccc([N+](=O)[O-])c1)c1nnc2n1CCCCC2	u	-25%	32µM*	20µM*	32	4%
CC(=O)O[C@H]1C[C@@H]2CCC3C(CC[C@@]4(C)[C@H]3C[C@H]([N+]3(C)CCCCC3)[C@@H]4OC(C)=O)[C@@]2(C)C[C@@H]1[N+]1(C)CCCCC1 (some centres undefined)	x	x	-14%	-7%	x	6%
CCOC(=O)CC(C(=O)OCC)C1CCCCC1=O (centres undefined)	12%	x	-8%	-7%	x	-10%
COc1ccc(NCc2nnc(SCC(=O)c3ccc(OC)cc3)o2)cc1	-5%	-2%	-10%	16µM*	u	-14%
O=S(=O)(NCc1ccco1)c1cccc2cccnc12	17%[10 µM]	5%	-9%	4%	-100*	-11%
